# Unmarked numbers belong to inactive results. Active and inactive are the calls of the source.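 Rule for the calls, unless noted: active = mean inhibition above 46.68%, the untreated control wells mean plus 3 SD; inactive = the rest.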
# Target: Nuclear receptor coactivator 1 (Homo sapiens) (UniProt Q15788)
# Experiment: SRC1 coactivator transcriptional activity inhibitors, confirmation, cell-based, luminescence, quadruplicate (AID 588820);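 note: 0% = DMSO wells and 100% = gossypol 36 µM treated wells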
# Details: HEK293 GAL4-SRC1 luciferase reporter, at 3.6 µM, hits give high values
# Chain of Nuclear receptor coactivator 1 (Homo sapiens) (Q15788 whole entry, looked up): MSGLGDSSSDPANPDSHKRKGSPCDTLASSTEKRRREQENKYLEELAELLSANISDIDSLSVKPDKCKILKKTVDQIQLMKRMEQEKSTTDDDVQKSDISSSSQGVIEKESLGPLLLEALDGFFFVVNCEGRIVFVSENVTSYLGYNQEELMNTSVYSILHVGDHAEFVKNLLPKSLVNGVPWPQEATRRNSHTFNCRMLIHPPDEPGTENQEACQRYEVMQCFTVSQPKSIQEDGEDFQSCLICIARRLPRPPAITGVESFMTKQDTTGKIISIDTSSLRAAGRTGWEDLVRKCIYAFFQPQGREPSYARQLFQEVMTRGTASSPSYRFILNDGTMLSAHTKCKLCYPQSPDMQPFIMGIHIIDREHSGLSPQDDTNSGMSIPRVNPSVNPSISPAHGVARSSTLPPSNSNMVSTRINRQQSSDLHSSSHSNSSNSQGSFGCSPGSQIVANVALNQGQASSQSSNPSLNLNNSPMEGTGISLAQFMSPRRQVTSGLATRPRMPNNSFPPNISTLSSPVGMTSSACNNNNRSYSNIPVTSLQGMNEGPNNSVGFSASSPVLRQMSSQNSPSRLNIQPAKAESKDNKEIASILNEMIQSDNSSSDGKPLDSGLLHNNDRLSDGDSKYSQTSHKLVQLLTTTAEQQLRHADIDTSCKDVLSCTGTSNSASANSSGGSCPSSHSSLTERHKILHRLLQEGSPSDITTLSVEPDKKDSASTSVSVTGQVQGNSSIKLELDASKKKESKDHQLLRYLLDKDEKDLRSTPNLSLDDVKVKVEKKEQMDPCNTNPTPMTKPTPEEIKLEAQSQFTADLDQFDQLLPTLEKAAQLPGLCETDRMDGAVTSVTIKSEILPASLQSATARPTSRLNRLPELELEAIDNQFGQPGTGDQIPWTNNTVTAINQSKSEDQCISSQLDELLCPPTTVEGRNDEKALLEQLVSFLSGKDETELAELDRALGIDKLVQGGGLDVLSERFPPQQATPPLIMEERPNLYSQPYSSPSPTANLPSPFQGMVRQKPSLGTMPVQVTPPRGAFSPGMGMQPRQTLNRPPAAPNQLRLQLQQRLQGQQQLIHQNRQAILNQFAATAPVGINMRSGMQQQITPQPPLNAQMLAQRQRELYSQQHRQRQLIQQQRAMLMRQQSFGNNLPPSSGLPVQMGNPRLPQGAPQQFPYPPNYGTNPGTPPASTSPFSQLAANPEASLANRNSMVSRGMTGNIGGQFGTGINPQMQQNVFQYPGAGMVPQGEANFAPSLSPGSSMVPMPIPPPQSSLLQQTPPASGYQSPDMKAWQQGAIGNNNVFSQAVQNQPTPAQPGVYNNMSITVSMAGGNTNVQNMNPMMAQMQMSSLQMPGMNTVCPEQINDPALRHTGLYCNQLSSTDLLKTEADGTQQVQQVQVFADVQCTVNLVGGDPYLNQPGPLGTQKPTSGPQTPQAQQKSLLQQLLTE
row,Structure (SMILES),inhibition [%]
1,Cc1cccc(-n2c(CNC(=O)c3ccccc3)nnc2SCC(=O)Nc2nccs2)c1,-8.14
2,CN(C)CCNc1ccc2nnn3c4ccc(O)cc4c(=O)c1c23,0.55
3,COc1ccc2c(c1)-c1c(ssc1=S)C(C)(C)N2C(=O)CSC1=NCCS1,24.9
4,Cc1sc2ncnc(NCC3COc4ccccc4O3)c2c1C (stereo not given),-48.1
5,Cc1nc2ccc(NC(=O)c3cc(S(=O)(=O)N(C)c4ccccc4)ccc3Cl)cc2s1,-5.16
6,COc1cccc(CNc2nc(NCc3cccs3)nc3ccsc23)c1,-9.48
7,CN(C)CCN1C(=O)c2cccc3cc([N+](=O)[O-])cc(c23)C1=O,-146
8,CCc1c(C)nc2ncnn2c1NCCc1ccc(OC)cc1,-21.1
9,Cc1ccc(Cc2c(-c3ccco3)nc3c4ccccc4ccn23)cc1,-81.9
10,Cc1c(C(C)C)c(=O)n(-c2ccc(S(=O)(=O)NCc3ccccc3)cc2)n1C,-18.5
11,O=C(CSc1nnnn1C1CC2CCC1C2)Nc1ccnc2ccccc12 (stereo not given),-14.4
12,CCc1c(C)nc2c(C)cccc2c1SCCC#N,24.9
13,N#Cc1c(N)nc2c(c1-c1ccc(F)cc1)CCC2,-6.03
14,CC1(C)CC(N2CCCC2)=CC(=[N+]2CCCC2)C1,2.13
15,CC1(C)CC(N2CCCC2)=CC(=[N+]2CCCCC2)C1,-1.69
16,c1ccc(CC2CCN(c3ncnc4sccc34)CC2)cc1,-13.8
17,CCN(CC)S(=O)(=O)c1ccc(N2CCOCC2)c(NC(=O)c2cc(-c3ccccn3)nc3ccccc23)c1,-32
18,C#Cc1ccc(NC(=O)C2(C)CCN2C(=O)Cc2ccc(-c3ccccc3)cc2)cc1 (stereo not given),12.8
19,COc1ccc(-c2coc3c(C(=O)NCc4ccc(OC)c(OC)c4)cccc23)c(C)c1,-32
20,Fc1cccc(Cl)c1Cn1nnc2c(NCc3ccncc3)ncnc21,-0.7

row,Structure (SMILES),inhibition [%]
1,COc1ccc(Nc2cc(C)nc(NCc3ccccc3)n2)cc1,12.3
2,COc1ccc(CC(=O)Nc2cccc(S(=O)(=O)N3CCCCCC3)c2)cc1OC,-18.9
3,O=C(Nc1ccc(Cl)c([N+](=O)[O-])c1)C(Sc1ccccc1)c1ccccc1 (stereo not given),-8.15
4,O=C(Nc1ccc(OCC(F)(F)C(F)F)c(C(F)(F)F)c1)c1ccccc1O,-35.3
5,Cc1ccc(OCC(=O)NNC(=O)c2ccc3c(=O)n4c(nc3c2)CCC4)cc1,-7.39
6,Clc1ccc(-c2nnc(CSc3nnc(-c4cccs4)n3Cc3ccccc3)o2)cc1,-0.02
7,C=CCc1ccccc1OCC(=O)N/N=C/c1ccc(OC(C)=O)cc1OC(C)=O,16.6
8,COc1ccc(OCC(=O)Nc2ccc3c(c2)n(C)c(=O)n3C)cc1,-14.2
9,O=C(CSc1nnc(Cn2nnc3ccccc32)o1)N(Cc1ccc(F)cc1)c1ccccc1,-0.43
10,CC(C)C(=O)NC(c1ccc(Cl)cc1Cl)c1ccc2cccnc2c1O (stereo not given),6.86
11,CCN(CC(=O)Nc1ccc(NC(C)=O)cc1)C(=O)Cc1ccc(S(=O)(=O)N2CCOCC2)s1,6.3
12,Cc1ccc(S(=O)(=O)CC2CSc3nc4ccccc4n32)cc1 (stereo not given),-13.8
13,O=C(Nc1nonc1NC(=O)c1cccs1)c1cccs1,-7.76
14,CCN(CC)C1=CC(=[N+]2CCCC2)CC(C)(C)C1,-5.15
15,CCCOc1ccc(Cc2c(Cl)nc(SC)nc2NC)cc1,-9.8
16,COc1cccc2c1C(=O)c1c(O)c3c(c(O)c1C2=O)CC(O)(C(C)=O)CC3OC1CC(O)C(O)C(C)O1 (stereo not given),-3.87
17,CCN(CC)S(=O)(=O)c1cc(NC(=O)CNc2cccc(S(=O)(=O)N3CCCC3)c2)ccc1C,-4.32
18,O=C(CSc1nc2[nH]ncc2c(=O)[nH]1)N1CCCCC1,-8.66
19,Fc1ccc(NC(=S)N2CCCN(c3ccc(C(F)(F)F)cn3)CC2)c(F)c1,-32.2
20,CCC1CCCCN1C(=O)CSc1nc(N)cc(=O)[nH]1 (stereo not given),-15.7

# Test system: not listed separately
# Experiment: VP16 transactivation inhibitors, counter-screen for SRC1 inhibitor project, cell-based, luminescence, high throughput (AID 588824; in the data active = inhibition above about 25%)
# Details: cell-based VP16 transactivation luciferase luminescence; at 3.6 µM; hits give high values
row,Structure (SMILES),inhibition
1,Cc1cccc(-n2c(CNC(=O)c3ccccc3)nnc2SCC(=O)Nc2nccs2)c1,4.71%
2,CN(C)CCNc1ccc2nnn3c4ccc(O)cc4c(=O)c1c23,50.6% (active)
3,COc1ccc2c(c1)-c1c(ssc1=S)C(C)(C)N2C(=O)CSC1=NCCS1,12.4%
4,Cc1sc2ncnc(NCC3COc4ccccc4O3)c2c1C (stereo not given),26.2% (active)
5,Cc1nc2ccc(NC(=O)c3cc(S(=O)(=O)N(C)c4ccccc4)ccc3Cl)cc2s1,33.7% (active)
6,COc1cccc(CNc2nc(NCc3cccs3)nc3ccsc23)c1,2.77%
7,CN(C)CCN1C(=O)c2cccc3cc([N+](=O)[O-])cc(c23)C1=O,47.5% (active)
8,CCc1c(C)nc2ncnn2c1NCCc1ccc(OC)cc1,28.3% (active)
9,Cc1ccc(Cc2c(-c3ccco3)nc3c4ccccc4ccn23)cc1,-34.6%
10,Cc1c(C(C)C)c(=O)n(-c2ccc(S(=O)(=O)NCc3ccccc3)cc2)n1C,30.9% (active)
11,O=C(CSc1nnnn1C1CC2CCC1C2)Nc1ccnc2ccccc12 (stereo not given),44.7% (active)
12,CCc1c(C)nc2c(C)cccc2c1SCCC#N,8.27%
13,N#Cc1c(N)nc2c(c1-c1ccc(F)cc1)CCC2,-10.2%
14,CC1(C)CC(N2CCCC2)=CC(=[N+]2CCCC2)C1,23.9%
15,CC1(C)CC(N2CCCC2)=CC(=[N+]2CCCCC2)C1,31% (active)
16,c1ccc(CC2CCN(c3ncnc4sccc34)CC2)cc1,29.4% (active)
17,CCN(CC)S(=O)(=O)c1ccc(N2CCOCC2)c(NC(=O)c2cc(-c3ccccn3)nc3ccccc23)c1,-1.24%
18,C#Cc1ccc(NC(=O)C2(C)CCN2C(=O)Cc2ccc(-c3ccccc3)cc2)cc1 (stereo not given),36.2% (active)
19,COc1ccc(-c2coc3c(C(=O)NCc4ccc(OC)c(OC)c4)cccc23)c(C)c1,41.2% (active)
20,Fc1cccc(Cl)c1Cn1nnc2c(NCc3ccncc3)ncnc21,4.51%

row,Structure (SMILES),inhibition
1,COc1ccc(Nc2cc(C)nc(NCc3ccccc3)n2)cc1,23.2%
2,COc1ccc(CC(=O)Nc2cccc(S(=O)(=O)N3CCCCCC3)c2)cc1OC,33% (active)
3,O=C(Nc1ccc(Cl)c([N+](=O)[O-])c1)C(Sc1ccccc1)c1ccccc1 (stereo not given),5.98%
4,O=C(Nc1ccc(OCC(F)(F)C(F)F)c(C(F)(F)F)c1)c1ccccc1O,6.93%
5,Cc1ccc(OCC(=O)NNC(=O)c2ccc3c(=O)n4c(nc3c2)CCC4)cc1,-3.2%
6,Clc1ccc(-c2nnc(CSc3nnc(-c4cccs4)n3Cc3ccccc3)o2)cc1,30.5% (active)
7,C=CCc1ccccc1OCC(=O)N/N=C/c1ccc(OC(C)=O)cc1OC(C)=O,-4.05%
8,COc1ccc(OCC(=O)Nc2ccc3c(c2)n(C)c(=O)n3C)cc1,-5.89%
9,O=C(CSc1nnc(Cn2nnc3ccccc32)o1)N(Cc1ccc(F)cc1)c1ccccc1,38.8% (active)
10,CC(C)C(=O)NC(c1ccc(Cl)cc1Cl)c1ccc2cccnc2c1O (stereo not given),16.8%
11,CCN(CC(=O)Nc1ccc(NC(C)=O)cc1)C(=O)Cc1ccc(S(=O)(=O)N2CCOCC2)s1,8.19%
12,Cc1ccc(S(=O)(=O)CC2CSc3nc4ccccc4n32)cc1 (stereo not given),33.3% (active)
13,O=C(Nc1nonc1NC(=O)c1cccs1)c1cccs1,21.9%
14,CCN(CC)C1=CC(=[N+]2CCCC2)CC(C)(C)C1,22.7%
15,CCCOc1ccc(Cc2c(Cl)nc(SC)nc2NC)cc1,24.6%
16,COc1cccc2c1C(=O)c1c(O)c3c(c(O)c1C2=O)CC(O)(C(C)=O)CC3OC1CC(O)C(O)C(C)O1 (stereo not given),16.4%
17,CCN(CC)S(=O)(=O)c1cc(NC(=O)CNc2cccc(S(=O)(=O)N3CCCC3)c2)ccc1C,32.8% (active)
18,O=C(CSc1nc2[nH]ncc2c(=O)[nH]1)N1CCCCC1,-6.86%
19,Fc1ccc(NC(=S)N2CCCN(c3ccc(C(F)(F)F)cn3)CC2)c(F)c1,36.5% (active)
20,CCC1CCCCN1C(=O)CSc1nc(N)cc(=O)[nH]1 (stereo not given),-3.43%
